A short description of assay [1]: P. berghei load reduction in hepatocytes – cell-based, HepG2, luciferase luminescence, HepG2 viability, primary screen (AID 624349; in the data active = parasite load remaining mostly below about 12%, no sharp cut-off; inactive = mostly above about 10%;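 note: 100% = mean of DMSO negative control wells on the same plate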). Conditions: P. berghei liver stage in HepG2, luciferase luminescence, concentration not given here; parasite load remaining: stronger effect = lower value; viability: measured here: HepG2 viability without parasites.
Assay [2] in a line: liver-stage malaria parasite load reduction – cell-based, known kinase inhibitor set, luminescence, hepatoma host viability (AID 624392).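 Note: infected cells incubated roughly two days before readout.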 The note with it: Plasmodium liver stage in hepatoma cells, luciferase luminescence, concentration not given here; liver cell % of control: measured here: host liver cell viability; parasite % of control: stronger effect = lower value.
Assay [3] relates to Hepatitis C virus NS3 helicase. Briefly: blockers of NS3h binding to ssDNA – biochemical, fluorescence polarization, LOPAC1280 library, primary screen (AID 687035; in the data active = inhibition above about 37%). The note with it: Purified HCV NS3 helicase, Cy5-dT15 ssDNA binding fluorescence polarization; stronger effect = higher value; concentration not given here. Background: Polarisation of emitted light reports the rotation of a fluorescent probe.

Assay [4] can be described thus: compounds altering Cy5-DNA-NS3h complex signal – biochemical, LOPAC1280, artefact control for HCV NS3 helicase inhibitor project (AID 687037). Conditions: Cy5-DNA-NS3h complex fluorescence interference counterscreen. Background: A counterscreen serves to expose hits that act by an unwanted route or on another target.
A short description of assay [5]: blockers of cellular phospholipid synthesis – cell-based, LOPAC library, screen 4, primary screen (AID 1347384). The note with it: animal cells, phospholipid biosynthesis inhibition screen; at 10 µM.
The nature of assay [6]: galactose survival enhancers in mitochondrial complex I cybrids – cell-based, galactose medium, ATP luminescence, primary screen (AID 1645843;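 active = z-score of at least 1.8 in each of two replicates, scored against plate mean and spread of sample wells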;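 note: positive z means more ATP and so rescue of galactose-driven cybrid death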). The note with it: complex I mutant cybrid cells, 72 h, stronger effect = higher value.
The nature of assay [7]: compounds altering circadian rhythm period length – cell-based, LOPAC library, luminescence reporter (AID 2774).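 Note: values are relative to mean of DMSO wells on each plate.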 The note with it: circadian reporter cells, at 7 µM, actives lie on both sides.
The nature of assay [8]: chitosan synthesis blockers in C. neoformans – flow cytometry, Cibacron Brilliant Red staining (AID 1347148).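 Note: compound exposure lasted three days at 37 degrees C.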 Conditions: Cryptococcus neoformans chitosan, stronger effect = lower value; at 10 µM unless noted. In general terms: Flow cytometry measures light scatter and fluorescence of single cells or particles in a stream.
Assay [9] in a line: growth inhibition, single agents and combos, LFS_MB_1R, cell-based, cisplatin or BGB combos, synergistic combos for chromothripsis tumors (AID 1671452; in the data active = inhibition above about 80%;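 note: cells exposed for 96 hours before readout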). Conditions: LFS_MB_1R medulloblastoma cells, stronger effect = higher value.
A short description of assay [10]: growth inhibition, single agents and combos, CRL2098, cell-based, BGB or cisplatin IC20 combos, synergistic combos for chromothripsis tumors (AID 1671454; in the data active = inhibition above about 80%;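 note: cells exposed for 96 h before readout; 0% = vehicle DMSO and 100% = killing by high DMSO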). The note with it: CRL2098 osteosarcoma cells, drug combinations, stronger effect = higher value.
The nature of assay [11]: growth inhibition, single agents and combos, HD-MB03, cell-based, BGB or cisplatin IC20 combos, synergistic combos for chromothripsis tumors (AID 1671455; in the data active = inhibition above about 83%;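 note: 0% = vehicle DMSO and 100% = high DMSO as cytotoxic control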). Conditions: HD-MB03 medulloblastoma cells, stronger effect = higher value.
Assay [12] is described as follows: growth inhibition, single agents and combos, UWB1.289, cell-based, BGB or cisplatin combos, synergistic combos for chromothripsis tumors (AID 1671456; in the data active = inhibition above about 80%;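 note: cells exposed to compound for four days; 0% = vehicle DMSO and 100% = killing by high DMSO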). Conditions: UWB1.289 ovarian carcinoma cells, stronger effect = higher value.
The nature of assay [13]: growth inhibition, single agents and combos, LFS_MB_2R, cell-based, cisplatin combos, synergistic combos for chromothripsis tumors (AID 1671457; in the data active = inhibition above about 80%;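 note: cells exposed to compound for four days before readout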). The note with it: LFS_MB_2R medulloblastoma cells, stronger effect = higher value.
The nature of assay [14]: UWB1.289_BRCA1 ovarian cancer growth, cell-based, BGB or cisplatin combinations (AID 1671459; in the data active = inhibition above about 80%). Conditions: UWB1.289 BRCA1 ovarian carcinoma, drug combinations, stronger effect = higher value.
Assay [15] is described as follows: drug combination toxicity in non-malignant astrocytes – cell-based, BGB or cisplatin IC20 combos, cytotoxicity control for chromothriptic childhood tumor combination screen (AID 1671460; in the data active = inhibition above about 80%;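 note: cells exposed to compounds for 96 hours before viability readout; 0% = vehicle and 100% = killing control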). Conditions: Human astrocytes, viability inhibition, drug combinations, at 0.5 µM, stronger effect = higher value.
Assay [16] can be described thus: compounds altering viability of human ES cells (AID 493140).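 Note: cells exposed to compounds for four days before counting.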 The note with it: human embryonic stem cell survival screen; stronger effect = higher value.
Assay [17] concerns the target NAD(+) hydrolase SARM1 (Homo sapiens) (UniProt Q6SZW1). Briefly: blocking NAD cleavage by SARM1 SAM-TIR – cell lysate, NAD-Glo luminescence (AID 1508614;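 active = compound whose remaining NAD level is above about 45 nM, limit read from the data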;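 note: higher remaining NAD means stronger inhibition of SARM1 NADase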). The note with it: SAM-TIR HEK293T lysate NADase, at 1 µM, stronger effect = higher value.
Assay [18] can be described thus: altered dexamethasone sensitivity, NF-kB reporter, cell-based, luciferase, IL-1B stimulus (AID 624486).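 For percent of negative control (+Dex): 100% = mean signal of vehicle control wells on the plate.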 The note with it: IL-1B + dexamethasone, luminescence; percent of negative control (+Dex): actives lie on both sides, concentration not given here; z-score: measured here: IL-1B alone, no Dex.
The nature of assay [19]: C. elegans survival during P. aeruginosa infection – whole organism (AID 651566).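 Note: tested at 14 µM; sign flipped so higher z means a lower ratio.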 Conditions: C. elegans killed by P. aeruginosa, survival ratio.
Assay [20] is described as follows: pro-inflammatory signaling induction in mouse macrophages – cell-based, murine, luminescence (AID 652131). Conditions: murine macrophage pro-inflammatory reporter, stronger effect = higher value.
Where [21] appears, read: measured here: combination with cisplatin, at 0.5 µM.
Setting [22] is: measured here: combination with cisplatin, at 5 µM.

Where “and” joins values, the source holds several entries; their conditions need not be identical. Equal entries are not always repeated. Some compounds were tested as several samples or in several runs, with calls that do not always agree. Calls of active or inactive are those of the source. Unless noted, the rule behind the calls is not given here.

A word on the viability: it is a read-out of living cells in per cent, often relative to untreated cells. The term inhibition denotes the relative decrease from the control value, in per cent.

Sequence of NAD(+) hydrolase SARM1 (Homo sapiens) (Q6SZW1 whole entry, looked up): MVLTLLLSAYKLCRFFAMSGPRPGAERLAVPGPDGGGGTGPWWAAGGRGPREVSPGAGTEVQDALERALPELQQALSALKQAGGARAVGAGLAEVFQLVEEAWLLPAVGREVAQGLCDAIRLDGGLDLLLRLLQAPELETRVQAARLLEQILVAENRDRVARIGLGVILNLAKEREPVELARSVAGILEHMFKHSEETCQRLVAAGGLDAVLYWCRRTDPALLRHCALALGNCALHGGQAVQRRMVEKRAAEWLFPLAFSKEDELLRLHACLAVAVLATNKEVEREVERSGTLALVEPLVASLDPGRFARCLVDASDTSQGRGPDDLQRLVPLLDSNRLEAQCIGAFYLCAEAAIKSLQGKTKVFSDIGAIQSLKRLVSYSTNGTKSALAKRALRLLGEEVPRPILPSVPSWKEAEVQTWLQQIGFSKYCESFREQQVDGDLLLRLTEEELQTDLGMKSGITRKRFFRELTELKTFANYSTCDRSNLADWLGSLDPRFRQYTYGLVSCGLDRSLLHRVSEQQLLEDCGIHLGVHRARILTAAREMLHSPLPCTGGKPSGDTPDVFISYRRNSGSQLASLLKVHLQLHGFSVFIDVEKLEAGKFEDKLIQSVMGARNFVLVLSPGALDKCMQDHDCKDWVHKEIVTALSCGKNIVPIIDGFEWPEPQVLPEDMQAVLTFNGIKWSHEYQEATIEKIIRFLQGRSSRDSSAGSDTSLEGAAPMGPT

Consider `COc1ccc2c(c1)c(C1=C(c3c[nH]c4ccccc34)C(=O)NC1=O)cn2CCCN(C)C`, for which, in [1], the parasite load remaining is 27.6% (inactive) and the viability was determined as 93.9%.

Consider `O=C1NC(=O)/C(=C/c2cccc(C(F)(F)F)c2)S1`, for which, in assay [1], the parasite load remaining was 38.3% (inactive) and the viability stood at 85%.

Regarding `O=C(Nc1cc(Cl)cc2c1[nH]c1cnccc12)c1cccnc1`, in assay [1], the parasite load remaining is 33.8% (inactive) and the viability amounted to 87.1%.

Consider `CCN(CCO)CCCOc1ccc2c(Nc3cc(CC(=O)Nc4cccc(F)c4)[nH]n3)ncnc2c1`, for which the parasite % of control in [2] was 144% (inactive) and 137% (inactive) and 97.1% (inactive).

With `CN1CC(=O)NC1=NC(=O)Nc1cccc(Cl)c1`, the inhibition in assay [3] was -2% (inactive). In assay [4], the fluorescence ratio (interference) is 1 (inactive). The molecule was classed as inactive in assay [5].

Consider `CS(=O)(=O)c1ccc(C(=O)Nc2ccc(Cl)c(-c3ccccn3)c2)c(Cl)c1`, for which, in assay [6], the z-score was 0.355 (inactive).

With `CC1(C)CCC2=C(O1)c1ccccc1C(=O)C2=O`, the period change in assay [7] is -0.24 h (inactive). Moreover, the inhibition in [3] was -5% (inactive); in assay [9] (at 0.5 µM), -13.2% (inactive) and 14.9% (inactive); in [9] (measured here: combination with BGB IC40, at 0.05 µM), -55.4% and -11.7%; in [9] (setting [21]), -25.3% and 44%; in assay [9] (setting [22]) it was 96.9% and 102%; in assay [10] (at 0.5 µM), -39.7% (inactive) and -32.9% (inactive). In addition, the inhibition in assay [10] (measured here: combination with BGB at IC20, at 0.5 µM) was -38.5% and -7.72%; in assay [10] (measured here: combination with cisplatin at IC20, at 0.5 µM), -39.4% and -35%; in [11] (at 0.5 µM), -12.2% (inactive) and -9.16% (inactive); in [11] (measured here: combo with BGB at IC20, at 0.5 µM), 5.55% and -5.28%; in [11] (measured here: combo with cisplatin at IC20, at 0.5 µM), -34.7% and -19.2%; in [12] (at 0.5 µM), 12.3% (inactive) and 6.12% (inactive). For the same molecule, the inhibition in [12] (measured here: inhibition with BGB combination, at 0.05 µM) was -2.17% and 7.32%; in [12] (measured here: inhibition with cisplatin combination, at 0.05 µM), -10.2% and -8.62%; in [13] (at 0.5 µM), -21.3% (inactive) and -12.9% (inactive); in assay [13] (setting [21]), -28.3% and -6.61%; in assay [13] (setting [22]), 89.1% and 88.9%; in assay [14] (BGB combination, concentration series, at 5 µM), 128% and 124%. Moreover, the inhibition in assay [14] (at 0.5 µM) is 0.6% (inactive) and 6.57% (inactive); in [14] (cisplatin combination, concentration series, at 5 µM) it was 129% and 128%; in [15] it was 16.9% (inactive) and 14.6% (inactive); in assay [15] (measured here: combo with BGB IC20), 23.9% and 15.8%; in assay [15] (measured here: combo with cisplatin IC20), 20.7% and 18.1%. For the same molecule, in assay [4], the fluorescence ratio (interference) was 1 (inactive). The fold fluorescence in [8] is 9.76 [at 206.4 µM] (inactive). The call in [5] was inactive. In assay [6], the z-score is -1.29 (inactive).

For the molecule `N#CCNC(=O)c1ccc(-c2ccnc(Nc3ccc(N4CCOCC4)cc3)n2)cc1`, in assay [2], the liver cell % of control is 71.7% and 64% and 76%; the parasite % of control was 0.479% (inactive) and 0.449% (inactive) and 0.525% (active).

`COC(=O)c1ccc2c(C(=Nc3ccc(N(C)C(=O)CN4CCN(C)CC4)cc3)c3ccccc3)c(O)[nH]c2c1`: in assay [2], the liver cell % of control is 156% and 81.4% and 93.4%; the parasite % of control is 197% (inactive) and 560% (inactive) and 349% (inactive).

On to `Clc1ccc(COC(Cn2ccnc2)c2ccc(Cl)cc2Cl)c(Cl)c1` (configuration not stated), for which the survival in assay [16] is 33.8 (inactive).

As for `COc1ccc2c(c1)CC[C@@H]1[C@@H]2CC[C@]2(C)[C@@H](NCCCCCCN3C(=O)C=CC3=O)CC[C@@H]12`, the fold fluorescence in [8] was 12.8 [at 107.6 µM] (inactive).

Consider `COc1cc2nccc(Oc3ccc(NC(=O)Nc4cc(C)on4)c(Cl)c3)c2cc1OC`, for which, in assay [1], the parasite load remaining was 25.6% (inactive) and the viability amounted to 70.1%.

Take `Cc1ccc(F)c(NC(=O)Nc2ccc(-c3cccc4[nH]nc(N)c34)cc2)c1`: in [2], the liver cell % of control is 57% and 72.1% and 102%; the parasite % of control was 112% (inactive) and 141% (inactive) and 35.1% (inactive).

Consider `C[C@H]1[C@H](O)O[C@@H]2O[C@@]3(C)CC[C@H]4[C@H](C)CC[C@@H]1[C@@]24OO3`, for which the remaining NAD in assay [17] was 10 nM (inactive).

As for `N#Cc1c(NC(=O)c2cccc3ccccc23)sc2c1CCCC2`, in assay [1], the parasite load remaining was 47.8% (inactive) and the viability was found to be 98%. Further, in assay [2], the liver cell % of control was determined as 69% and the parasite % of control was 217% (inactive). In assay [18], the percent of negative control (+Dex) is 130% (inactive) and the z-score amounted to 1.48. Moreover, the z-score in assay [19] is -1.07 (inactive). In addition, the z-score in [20] is -1.04 (inactive).

In the case of `Nc1nc(Nc2ccc(S(N)(=O)=O)cc2)nn1C(=O)c1c(F)cccc1F`, in assay [1], the parasite load remaining is 42.7% (inactive) and the viability is 170%. Also, in assay [2], the liver cell % of control was 60.7% and 62.5% and 90.9%; the parasite % of control is 8.09% (inactive) and 28.9% (inactive) and 97.5% (inactive).

On to `COc1cc2ncnc(Nc3cccc(Cl)c3)c2cc1OC`, for which the period change in assay [7] is 0.545 h (inactive). Moreover, the survival in assay [16] was 138 (inactive). In addition, the inhibition in [3] is 0% (inactive). Also, in assay [4], the fluorescence ratio (interference) was 1 (inactive). In [8], the fold fluorescence was 5.72 [at 142 µM] (inactive). Also, the call in assay [5] was inactive.

For the molecule `CC(C)=CCC/C(C)=C/CC/C(C)=C/CSc1ccccc1C(=O)O`, the period change in assay [7] is -0.01 h (inactive).

Take `CNc1nccc(-c2cccnc2Oc2cc(C(=O)Nc3cccc(C(F)(F)F)c3)ccc2C)n1`: in [2], the liver cell % of control was 245% and 255% and 102%; the parasite % of control was 0.405% (inactive) and 0.413% (active) and 75.6% (inactive).

Take `CC(=O)Oc1cc2c(s1)CCN(C(C(=O)C1CC1)c1ccccc1F)C2` (configuration not stated): the remaining NAD in assay [17] was 10 nM (inactive).
